HT1080 IDH1KD tx: qHTS for induction of synthetic lethality in tumor cells producing 2HG: qHTS for the HT-1080-IDH1KD cell line; 360,000 tested, 2% active; AID 686971, 2013; Potency, µM (series often up to 46.1 µM), usual class: cytotoxic; HT-1080 IDH1 knockdown viability, ATP luminescence, 48 h
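Viability of IDH1-knockdown HT-1080 fibrosarcoma cells was assessed by CellTiter-Glo after 48 h at 37 °C with titrated compound; concentration-effect curves were classified by fit quality and response size.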
HT1080NT lethal: qHTS for induction of synthetic lethality in tumor cells producing 2HG: qHTS for the HT-1080-NT fibrosarcoma cell line; 360,000 tested, 1.6% active; AID 686970, 2013; Potency, µM (series often up to 46.1 µM), usual class: cytotoxic; HT-1080-NT fibrosarcoma viability, CellTiter-Glo ATP luminescence, 48 h;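 further: NT is the 2HG producing partner of a matched IDH1 knockdown line; nearly all actives have a fitted effect of over 55% in size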
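Viability of the 2HG-overproducing fibrosarcoma line after 48 hours of compound exposure at 37 degrees C was determined by luminescence with CellTiter-Glo, and concentration-effect curves were then fitted and categorized.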
KB-V1 cytotox: qHTS assay for MDR1-selective chemotherapeutics: Primary screen using the drug-selected MDR subline cells KB-V1; KB-V1 MDR cells viability, CellTiter-Glo, 72 h; Potency, µM (highest dose often 46.1 µM), hits mostly cytotoxic; 400,000 tested, 3.4% active; AID 1347076, 2019; further: nearly all actives have a fitted effect of over 60% in size
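Cells of the MDR subline KB-V1 are plated, dosed with compound at multiple concentrations, and incubated 72 h at 37 degrees C; CellTiter-Glo is then added and luminescence read after 10 min.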
ATXN2 expr inh: Primary qHTS for Inhibitors of ATXN expression; HEK-293 ATXN2-luciferase reporter, luminescence, 24 h; Potency, µM (highest dose often 57 µM), actives largely listed as inhibitors; 360,000 tested, 0.72% active; further: nearly all actives have a fitted effect of over 55% in size
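ATXN2-luciferase reporter cells (luciferase flanked by upstream and downstream ATXN2 gene portions) were treated 24 h at 37 °C with compounds at up to 57 uM. SteadyGlo luminescence gave expression; GF-AFC fluorescence gave viability.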
ATXN viability: Viability Counterscreen for Primary qHTS for Inhibitors of ATXN expression; S2 cells (HEK-293 line with an ATXN2-luciferase reporter) viability, CellTiter-Fluor protease fluorescence, 24 h; Potency, µM (series often up to 56.7 µM), actives largely listed as cytotoxic; 400,000 tested, 0.49% active; further: nearly all actives have a fitted effect of over 40% in size
KB-3-1 cytotox: qHTS assay for MDR1-selective chemotherapeutics: Primary screen using the parental adenocarcinoma cell KB-3-1; 400,000 tested, 1.4% active; Potency, µM (highest dose often 46.1 µM), most hits filed as cytotoxic; KB-3-1 viability, CellTiter-Glo ATP luminescence, 72 h; AID 1347075, 2019; further: nearly all actives have a fitted effect of over 60% in size
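KB-3-1 cells, DMEM (no phenol red) + 10% FBS; compound by pin transfer, 72 h, 37 °C. Readout: CellTiter-Glo luminescence after 10 min. Data normalized, curve-fitted.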
Large screens that a line does not name were inactive. This is a sample that favours compounds with a hit; in the whole collection about 6.2% have one here. The call rests on the fitted dose curve; in most records, active means well fitted curve in the direction sought with a large enough effect; inconclusive means small, poorly fitted or top-dose-only effect, or another doubt; inactive means no such curve, though single readings can be large; an effect the other way counts as inactive or inconclusive.

CCN(CC)CCC(c1ccc(N(C)C)cc1)c1c(OC)cc(OC)c2ccc(=O)oc12 (stereo unspecified)	ATXN viability 10µM
CCN(Cc1ccccc1)C(c1cc2ccc(C)cc2[nH]c1=O)c1nnnn1CCOC (stereo unspecified)	KB-V1 cytotox 15µM
O=C(CN1C(=O)CCOc2ccccc21)Nc1cccc(S(=O)(=O)N2CCOCC2)c1	KB-V1 cytotox inconclusive
COc1cccc(CN2CCC(n3cc(C(=O)N4CCCCC4)nn3)CC2)c1OC	none (no result: HT1080 IDH1KD tx, HT1080NT lethal, KB-V1 cytotox, ATXN2 expr inh, KB-3-1 cytotox)
O=C1c2ccccc2C(c2nnnn2Cc2ccccc2)N1CCc1ccccc1F (stereo unspecified)	KB-V1 cytotox inconclusive, ATXN viability inconclusive
COc1ccccc1C(=O)Nc1onc2c1CCCC2	none (no result: HT1080 IDH1KD tx, HT1080NT lethal)
CC1=CC(=NOC(=O)c2cccc([N+](=O)[O-])c2)C=C(C)C1=O	HT1080 IDH1KD tx inconclusive, HT1080NT lethal inconclusive, ATXN viability inconclusive
NC(Cc1ccc(C(F)(F)F)cc1)c1csc(Nc2nccc(C(F)(F)F)n2)n1 (stereo unspecified)	HT1080 IDH1KD tx inconclusive, HT1080NT lethal inconclusive, KB-V1 cytotox 23µM, ATXN2 expr inh inconclusive, KB-3-1 cytotox inconclusive
O=C(/C=C/c1ccc(F)cc1)c1cc(Br)ccc1O	none
Cc1ccc(NC(c2cccc(Cl)c2)c2nnc(-c3ccccc3)o2)cc1F (stereo unspecified)	KB-V1 cytotox inconclusive (no result: HT1080 IDH1KD tx, HT1080NT lethal)
CCOC(=O)c1cccc(NC(=O)CSc2nnc(COc3ccccc3)n2CC)c1	KB-V1 cytotox 12µM
S=c1[nH]cc(-c2ccccc2)n1-c1ccccc1Cl	KB-V1 cytotox 13µM
COc1ccc(NC(=O)N(C)C[C@H]2OCc3cnnn3CCCC(=O)N([C@H](C)CO)C[C@@H]2C)cc1	none
O=C(c1ccc(N2CCCC2)c([N+](=O)[O-])c1)N1CCc2ccccc2C1	KB-V1 cytotox 2.6µM, ATXN viability inconclusive, KB-3-1 cytotox inconclusive
Cc1ncoc1C(=O)NCc1nc(-c2cccc(NC(=O)c3ccccn3)c2)oc1C	none (no result: HT1080 IDH1KD tx, HT1080NT lethal, KB-V1 cytotox, ATXN2 expr inh, KB-3-1 cytotox)
CC(CCc1ccc(O)cc1)NCCC(c1ccccc1)c1ccccc1 (stereo unspecified)	HT1080 IDH1KD tx 21µM, HT1080NT lethal 21µM, KB-V1 cytotox inconclusive, ATXN2 expr inh inconclusive, ATXN viability inconclusive, KB-3-1 cytotox inconclusive
Cc1nc(NC(=O)c2ccc(Cl)cc2)sc1Cc1ccc2c(c1)OCO2	HT1080 IDH1KD tx 6.5µM, HT1080NT lethal 10µM, KB-V1 cytotox 4.6µM, KB-3-1 cytotox 9.2µM
COc1ccc(C(=O)/C=C/C(=O)N(CC(=O)NC2CCCCC2)Cc2ccc(F)cc2)c(O)c1	KB-V1 cytotox 16µM, ATXN2 expr inh inconclusive, KB-3-1 cytotox inconclusive (no result: ATXN viability)
CN(C)CCNC(=O)c1cccc2nc3c(ccc4ccccc43)nc12	HT1080 IDH1KD tx inconclusive, HT1080NT lethal inconclusive, KB-V1 cytotox 21µM, ATXN viability inconclusive, KB-3-1 cytotox 7.3µM
Cc1ccc(OCCn2nnc3sc4c(c3c2=O)CCC(C)C4)cc1 (stereo unspecified)	none (no result: HT1080 IDH1KD tx, HT1080NT lethal)
CCCCNCc1cc(Br)c(OCc2cccs2)c(OC)c1	HT1080 IDH1KD tx 20.6µM, HT1080NT lethal inconclusive, KB-V1 cytotox inconclusive, KB-3-1 cytotox inconclusive
COc1ccc2occ(CC(=O)Nc3ccc(S(=O)(=O)Nc4nccc(C)n4)cc3)c2c1	none (no result: HT1080 IDH1KD tx, HT1080NT lethal)
CCN(CC)c1ccc(/C=N/NC(=S)NCc2ccccc2)c(O)c1	HT1080 IDH1KD tx inconclusive, ATXN2 expr inh inconclusive, KB-3-1 cytotox 7.31µM
CC(C)c1ccc(NC(=O)C(Cc2ccccc2)NS(=O)(=O)c2ccc3c(c2)oc(=O)n3C)cc1 (stereo unspecified)	none (no result: HT1080 IDH1KD tx, HT1080NT lethal)
CCc1nc(SCC(=O)Nc2ccccc2OC)c2c(C)c(C)sc2n1	KB-V1 cytotox 9.2µM
O=C(CN1C(=O)NC2(CCc3ccccc32)C1=O)c1ccc(Br)s1 (stereo unspecified)	KB-V1 cytotox inconclusive
COc1ccc(/C=N/Nc2nc(Nc3ccccc3)nc(N3CCCC3)n2)cc1[N+](=O)[O-]	HT1080 IDH1KD tx inconclusive, HT1080NT lethal 15µM, KB-V1 cytotox inconclusive, ATXN viability inconclusive
CC(C)CNc1ncnc2c1sc1nc(N3CCOCC3)c3c(c12)CC(C)(C)OC3	none
CC(/C=N/NC(=O)c1cccc(F)c1)=C\c1ccccc1	HT1080 IDH1KD tx inconclusive, HT1080NT lethal inconclusive, KB-V1 cytotox inconclusive, KB-3-1 cytotox 16µM
O=C(Cc1cccs1)Nn1c(Cc2cccs2)nc2ccccc2c1=O	KB-V1 cytotox 21µM
CCN(CC)c1ccc(/C=N/Nc2nc3ccccc3[nH]2)c(O)c1	HT1080 IDH1KD tx 6.51µM, HT1080NT lethal 8.2µM, ATXN2 expr inh inconclusive, ATXN viability 5.01µM, KB-3-1 cytotox inconclusive
CCOC(=O)N1CCN(C(=O)CN(c2cccc(C)c2)S(=O)(=O)c2ccc(C)cc2)CC1	KB-V1 cytotox inconclusive
c1ccc(-n2ncc3c(NCc4ccc5c(c4)OCO5)ncnc32)cc1	HT1080 IDH1KD tx inconclusive, HT1080NT lethal inconclusive, KB-V1 cytotox 21µM
N#CCc1ccc(OCCCN2CCC(C(O)(c3ccccc3)c3ccccc3)CC2)cc1	HT1080 IDH1KD tx inconclusive, HT1080NT lethal 21µM, KB-V1 cytotox 18µM, ATXN viability inconclusive, KB-3-1 cytotox inconclusive
Cn1nc(C(C)(C)C)cc1C(=O)N1CCCCC1c1cc(C(=O)NCc2ccccc2)no1 (stereo unspecified)	HT1080 IDH1KD tx inconclusive, KB-V1 cytotox 9.2µM, KB-3-1 cytotox inconclusive
Cc1ccc(NC(=O)C2CCN(c3nc4ccccc4[nH]3)CC2)c(C)c1	none (no result: HT1080 IDH1KD tx, HT1080NT lethal, ATXN2 expr inh, ATXN viability)
Cc1cc(-c2ccccc2)n(-c2cc(N/N=C/c3ccccc3O)ncn2)n1	HT1080 IDH1KD tx 1µM, HT1080NT lethal inconclusive, KB-V1 cytotox 0.82µM, ATXN2 expr inh inconclusive, ATXN viability inconclusive, KB-3-1 cytotox inconclusive
COc1cc(CNCCN2CCOCC2)ccc1OCc1ccc(Cl)cc1Cl	HT1080 IDH1KD tx 21µM, HT1080NT lethal 26µM, KB-V1 cytotox inconclusive, ATXN2 expr inh inconclusive, KB-3-1 cytotox inconclusive (no result: ATXN viability)
CCCCCCN1CCN(C2CN(Cc3cn(Cc4ccc(C)cc4)nn3)S(=O)(=O)C2)CC1 (stereo unspecified)	HT1080 IDH1KD tx 23.1µM, KB-V1 cytotox inconclusive
CC(C)C(=O)NC(=S)Nc1ccc(S(=O)(=O)N(C)Cc2ccccc2)cc1	HT1080 IDH1KD tx 21µM, HT1080NT lethal inconclusive, KB-V1 cytotox inconclusive, KB-3-1 cytotox inconclusive
COc1ccc(N2C(=O)NC3CC2(C)Oc2ccc(Cl)cc23)cc1OC (stereo unspecified)	KB-V1 cytotox inconclusive, KB-3-1 cytotox inconclusive
O=C1NCCN1CCNc1nc(NCC2CC2)nc2cc(-c3ccccc3)sc12	HT1080 IDH1KD tx inconclusive, HT1080NT lethal inconclusive, ATXN viability inconclusive
COc1ccc2[nH]c(-c3cccc(F)c3)cc(=O)c2c1	HT1080 IDH1KD tx 0.52µM, HT1080NT lethal inconclusive, KB-V1 cytotox inconclusive, KB-3-1 cytotox 0.41µM
COc1ccc(CNC(=O)c2cc(-c3ccncc3)nc3c(C)cc(C)cc23)cc1OC	KB-V1 cytotox 23µM, ATXN viability inconclusive
CC(CCc1ccc(O)cc1)NC(c1ccccc1)c1ccc(Cl)cc1 (stereo unspecified)	HT1080 IDH1KD tx 7.3µM, HT1080NT lethal 10µM, ATXN2 expr inh inconclusive, ATXN viability inconclusive
O=C(N[C@@H]1c2ccccc2C2(CCN(Cc3c(O)ccc4ccccc34)CC2)[C@H]1O)c1ccccc1	none (no result: HT1080 IDH1KD tx, HT1080NT lethal, KB-V1 cytotox, ATXN2 expr inh, KB-3-1 cytotox)
CCOC(=O)c1ccccc1NC(=O)CN1C(=O)CC(c2ccccc2)Sc2ccccc21 (stereo unspecified)	KB-V1 cytotox 12µM, ATXN viability inconclusive, KB-3-1 cytotox inconclusive (no result: HT1080 IDH1KD tx, HT1080NT lethal)
